Results from PubChem BioAssay AID1159580 (chemical genetic matrix, 2015).
About 2,000 (36%) of roughly 5,500 compounds were called active. Roughly 18% stayed inconclusive and do not appear here. No stated cut-off is given here; in the data, active means normalized growth mostly below about 0.91 (no sharp cut-off); inconclusive means no clear call, values can overlap the other calls; inactive means mostly above about 0.92. The list shows a part of the results.

Experiment: chemical genetic growth profiling, strain panel (AID 1159580);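 further: tested at 20 µM; growth read once vehicle control cultures reached saturation at 30 °C; 1 = growth at the plate median or of vehicle wells; lower values mean less growth of the strain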
Details: S. cerevisiae deletion strains, growth OD
[1] = locus YAL040C, strain CLN3, hits give low values
[2] = locus YCL061C, strain MRC1 (second series), hits give low values
[3] = locus YDR363W, strain ESC2, hits give low values
[4] = locus YER002W, strain NOP16, hits give low values
[5] = locus YNL175C, strain NOP13, hits give low values
[6] = locus YNL197C, strain WHI3, hits give low values
[7] = locus YNL224C, strain SQS1, hits give low values
[8] = locus YNL322C, strain KRE1, hits give low values
[9] = locus YOR083W, strain WHI5 (second series), hits give low values
[10] = locus YPL055C, strain LGE1, hits give low values
[11] = locus YPL241C, strain CIN2, hits give low values

Measured: normalized growth

O[Si](CCCN1CCCCC1)(c1ccc(F)cc1)C1CCCCC1 (configuration not stated)
inactive: [1] 0.964 | [2] 0.986 | [3] 0.988 | [4] 1.04 | locus YGR229C, strain SMI1, hits give low values 0.972 | locus YJR075W, strain HOC1, hits give low values 1.02 | locus YMR263W, strain SAP30, hits give low values 1 | [5] 0.995 | [6] 1.01 | [7] 1.01 | [8] 0.982 | [9] 1.08 | [10] 0.981 | [11] 0.994

CC1=CC(=O)C(CCOCCC2=CC(=O)C(C)=CC2=O)=CC1=O
inactive: locus YAR019C, strain CDC15, hits give low values 0.981 | locus YBL105C, strain PKC1, hits give low values 0.99 | locus YBR135W, strain CKS1, hits give low values 0.985 | locus YBR136W, strain MEC1, hits give low values 0.982 | locus YBR160W, strain CDC28, hits give low values 0.983 | locus YDL017W, strain CDC7, hits give low values 0.992 | locus YDL028C, strain MPS1, hits give low values 0.981 | locus YDL101C, strain DUN1, hits give low values 0.973 | locus YDL108W, strain KIN28, hits give low values 0.983 | locus YDL132W, strain cdc53, hits give low values 0.988 | locus YDL214C, strain PRR2, hits give low values 0.701 | locus YDR052C, strain DBF4, hits give low values 0.991 | locus YDR054C, strain cdc34, hits give low values 0.986 | locus YDR226W, strain ADK1, hits give low values 0.979 | locus YDR477W, strain SNF1, hits give low values 0.706 | locus YER123W, strain YCK3, hits give low values 0.806 | locus YER133W, strain GLC7, hits give low values 0.765 | locus YFL009W, strain cdc4, hits give low values 0.993 | locus YFL029C, strain CAK1, hits give low values 0.987 | locus YFR003C, strain YPI1, hits give low values 0.989 | locus YFR019W, strain FAB1, hits give low values 0.864 | locus YFR028C, strain CDC14, hits give low values 0.985 | locus YGR040W, strain KSS1, hits give low values 0.739 | locus YGR052W, strain FMP48, hits give low values 0.7 | locus YGR092W, strain DBF2, hits give low values 0.917 | locus YHR079C, strain IRE1, hits give low values 1.07 | locus YHR205W, strain SCH9, hits give low values 0.958 | locus YIL147C, strain SLN1, hits give low values 0.984 | locus YJL095W, strain BCK1, hits give low values 0.863 | locus YJL128C, strain PBS2, hits give low values 0.934 | locus YJR016C, strain ILV3, hits give low values 0.987 | locus YJR066W, strain TOR1 (second series), hits give low values 0.804 | locus YJR066W, strain TOR1, hits give low values 0.502 | locus YKL048C, strain ELM1, hits give low values 0.981 | locus YKL067W, strain YNK1, hits give low values 0.857 | locus YKL101W, strain HSL1, hits give low values 0.945 | locus YKL193C, strain SDS22, hits give low values 0.995 | locus YKL203C, strain TOR2, hits give low values 0.976 | locus YLR133W, strain CKI1, hits give low values 0.953 | locus YLR403W, strain SFP1, hits give low values 0.938 | locus YML070W, strain DAK1, hits give low values 0.866 | locus YMR001C, strain CDC5, hits give low values 0.984 | locus YMR205C, strain PFK2 (second series), hits give low values 0.97 | locus YMR277W, strain FCP1, hits give low values 0.987 | locus YNL006W, strain LST8, hits give low values 0.996 | locus YNL020C, strain ARK1, hits give low values 0.959 | locus YNL161W, strain CBK1, hits give low values 0.986 | locus YNL183C, strain NPR1, hits give low values 0.793 | locus YNL207W, strain RIO2, hits give low values 0.992 | locus YNL222W, strain SSU72, hits give low values 0.99 | locus YNL307C, strain MCK1 (second series), hits give low values 0.969 | locus YOL078W, strain AVO1, hits give low values 0.989 | locus YOL136C, strain PFK27, hits give low values 0.818 | locus YOR061W, strain CKA2, hits give low values 0.946 | locus YOR119C, strain RIO1, hits give low values 0.972 | locus YOR231W, strain MKK1, hits give low values 1.05 | locus YOR329C, strain SCD5, hits give low values 0.999 | locus YPL031C, strain PHO85, hits give low values 0.778 | locus YPL153C, strain RAD53, hits give low values 0.909 | locus YPL204W, strain HRR25, hits give low values 0.899 | locus YPL209C, strain IPL1, hits give low values 0.991 | locus YPR025C, strain CCL1, hits give low values 0.991 | locus YPR106W, strain ISR1, hits give low values 0.986 | locus YPR111W, strain DBF20, hits give low values 0.98 | strain NNK1, hits give low values 0.993 | strain TSCII, hits give low values 0.991
active: locus YHR082C, strain KSP1, hits give low values 0.444 | locus YLR113W, strain HOG1, hits give low values 0.685 | locus YPL256C, strain CLN2, hits give low values 0.234

CCOC(=O)C1=C(C)NC(=S)NC1c1cccc(O)c1 (configuration not stated)
inactive: locus YAL013W, strain DEP1, hits give low values 0.995 | [1] 0.985 | [2] 1 | [3] 1 | [4] 0.989 | locus YGR078C, strain PAC10, hits give low values 1 | locus YNL153C, strain GIM3, hits give low values 0.976 | [5] 0.995 | [6] 0.99 | [7] 0.996 | [8] 0.997 | [9] 0.968 | [10] 0.991 | [11] 1
